Experimental data taken from PubChem BioAssay (Tox21).
Where “and” joins values, the source holds several entries; their conditions need not be identical. Equal values may be shown once. Records with an inconclusive call do not appear. Where a call stands in place of a potency, no number is given. The source holds several records for some structures; these can differ, active in one and inactive in another. Calls of active or inactive are those of the source. Calls follow the shape of the dose curve; as a rule, active = well fitted curve in the direction sought with a large enough effect in the repeat runs; inconclusive = weak or mixed curves; inactive = no such curve, though single readings can be large; an effect the other way counts as inactive or inconclusive.

Columns and labels:
[1] = qHTS assay to identify small molecule antagonists of the glucocorticoid receptor (GR) signaling pathway - cell viability counter screen (AID 720693); also: nearly all actives have a fitted effect of over 55% in size; also: potency is read from the fitted curve at half-maximal effect
[2] = qHTS assay for identifying genotoxic compounds that show differential cytotoxicity against isogenic chicken DT40 cell lines with known DNA damage response pathways - wild type cell line (AID 743012); also: nearly all actives have a fitted effect of over 60% in size; also: potency is read from the fitted curve at half-maximal effect
Summary of the method: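 Wild type DT40, 300 cells/well, ~0.5 h settle at 37 C/5% CO2; compounds in DMSO added by pintool; 40 h at 37 C/5% CO2; CellTiter-Glo, 30 min RT; luminescence.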

[3] = qHTS assay for identifying genotoxic compounds that show differential cytotoxicity against isogenic chicken DT40 cell lines with known DNA damage response pathways - Rev3 mutant cell line (AID 743014); also: nearly all actives have a fitted effect of over 55% in size; also: potency is read from the fitted curve at half-maximal effect
[4] = qHTS assay for identifying genotoxic compounds that show differential cytotoxicity against isogenic chicken DT40 cell lines with known DNA damage response pathways - Rad54/Ku70 mutant cell line (AID 743015); also: nearly all actives have a fitted effect of over 60% in size; also: potency is read from the fitted curve at half-maximal effect
[5] = qHTS assay to identify small molecule antagonists of the androgen receptor (AR) signaling pathway - cell viability counter screen (AID 743033; also: nearly all actives have a fitted effect of over 45% in size; also: potency is read from the fitted curve at half-maximal effect)
[6] = biological target: Androgen receptor (Homo sapiens) (UniProt P10275); assay: qHTS assay to identify small molecule agonists of the androgen receptor (AR) signaling pathway using the MDA cell line (AID 743040; also: nearly all actives have a fitted effect of over 20% in size)
Summary of the method: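 Human breast carcinoma MDA-kb2 reporter cells (MMTV-luc, AR/GR elements) were treated for 16 h at 37C in 0% CO2 following a 5 h settling period. Signal was quantified by ONE-Glo luminescence.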

[7] = qHTS assay to identify small molecule antagonists of the androgen receptor (AR) signaling pathway using the MDA cell line - cell viability counter screen (AID 743041; also: nearly all actives have a fitted effect of over 45% in size; also: potency is read from the fitted curve at half-maximal effect)
Summary of the method: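 Same-well cytotoxicity was assessed by CellTiter-Fluor in MDA-kb2 AR-luc cells after 16 h of compound treatment under R1881 agonism.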

[8] = biological target: Androgen receptor (Homo sapiens) (UniProt P10275); assay: qHTS assay to identify small molecule antagonists of the androgen receptor (AR) signaling pathway using the MDA cell line (AID 743042; also: nearly all actives have a fitted effect of over 55% in size; also: potency is read from the fitted curve at half-maximal effect)
Summary of the method: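 MDA-kb2 breast carcinoma cells carrying MMTV-luciferase (AR/GR responsive) were co-treated with compounds and the agonist R1881 for 16 h at 37C. Inhibition read as ONE-Glo luminescence; CellTiter-Fluor fluorescence measured in parallel for cytotoxicity.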

Sequence of Androgen receptor (Homo sapiens) (P10275 whole entry, looked up): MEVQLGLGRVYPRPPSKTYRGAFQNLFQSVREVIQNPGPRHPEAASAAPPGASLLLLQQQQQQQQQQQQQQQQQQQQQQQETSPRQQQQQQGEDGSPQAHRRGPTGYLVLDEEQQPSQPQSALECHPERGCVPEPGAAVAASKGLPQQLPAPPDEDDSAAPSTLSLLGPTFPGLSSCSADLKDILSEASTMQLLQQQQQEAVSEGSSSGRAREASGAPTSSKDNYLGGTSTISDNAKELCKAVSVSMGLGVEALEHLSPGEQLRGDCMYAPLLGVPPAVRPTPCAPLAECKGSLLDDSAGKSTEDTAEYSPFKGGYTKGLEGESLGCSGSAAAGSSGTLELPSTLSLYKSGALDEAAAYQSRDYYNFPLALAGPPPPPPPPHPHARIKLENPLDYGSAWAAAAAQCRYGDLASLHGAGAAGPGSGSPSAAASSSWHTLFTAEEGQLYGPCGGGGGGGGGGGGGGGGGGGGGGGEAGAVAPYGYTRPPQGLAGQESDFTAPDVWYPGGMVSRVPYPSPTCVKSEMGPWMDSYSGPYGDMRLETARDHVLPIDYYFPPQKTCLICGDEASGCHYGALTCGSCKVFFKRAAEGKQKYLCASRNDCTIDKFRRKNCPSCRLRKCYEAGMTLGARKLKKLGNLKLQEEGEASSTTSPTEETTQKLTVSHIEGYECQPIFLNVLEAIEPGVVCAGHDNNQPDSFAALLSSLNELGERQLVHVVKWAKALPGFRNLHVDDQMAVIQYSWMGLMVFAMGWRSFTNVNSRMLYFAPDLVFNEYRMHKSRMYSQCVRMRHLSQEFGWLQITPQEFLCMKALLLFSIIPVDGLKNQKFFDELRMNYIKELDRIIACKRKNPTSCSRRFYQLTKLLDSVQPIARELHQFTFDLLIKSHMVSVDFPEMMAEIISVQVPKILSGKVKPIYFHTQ

Structure (SMILES) | Potency [1] | Potency [2] | Potency [3] | Potency [4] | Potency [5] | Potency [6] | Potency [7] | Potency [8]
OCCN1CCN(CC/C=C2/c3ccccc3Sc3ccc(C(F)(F)F)cc32)CC1 | inactive | 9.44 µM (active) | 13.3 µM (active) | 11.9 µM (active) | 19 µM (active) | inactive | – | –
C[C@]12CCC(=O)C=C1CC[C@@H]1[C@@H]2[C@@H](O)C[C@@]2(C)[C@H]1CC[C@]2(O)C(=O)COC(=O)CCC(=O)O | inactive | 26.6 µM (active) | 18.8 µM (active) | 26.6 µM (active) | inactive | – | inactive | –
CCCN(CCC)C(=O)C(CCC(=O)OCCCN1CCN(CCOC(=O)Cc2c(C)n(C(=O)c3ccc(Cl)cc3)c3ccc(OC)cc23)CC1)NC(=O)c1ccccc1 (stereo not drawn) | inactive | 23.7 µM (active) | 26.6 µM (active) | 23.7 µM (active) | inactive | inactive | inactive | –
Cc1cc(CCN2CCN(c3nsc4ccccc34)CC2)cc2c1NC(=O)CC2(C)C | 49 µM (active) | 3.06 µM (active) | 5.45 µM (active) | 4.86 µM (active) | 13.8 µM (active) | inactive | – | 15.4 µM (active)
COc1ccc(C(=O)/C(Br)=C\C(=O)O)cc1 | inactive | inactive and 3.86 µM (active) | inactive and 6.11 µM (active) | 6.11 µM (active) | inactive | inactive | – | 23.7 µM (active) and 30.6 µM (active)
[Cl][Bi]([Cl])([c]1ccccc1)([c]1ccccc1)[c]1ccccc1 | 48.7 µM (active) | 1.36 µM (active) | 2.16 µM (active) | 2.42 µM (active) | 12.2 µM (active) | inactive | 27.1 µM (active) | 13.6 µM (active)
CCC(N)(CO)CO | inactive | inactive | inactive | inactive | inactive | – | inactive | –
O=C1Cc2cc(CCN3CCN(c4nsc5ccccc45)CC3)c(Cl)cc2N1 | inactive | 21.1 µM (active) and 10.6 µM (active) | 33.5 µM (active) and 26.6 µM (active) | 18.8 µM (active) and 9.44 µM (active) | inactive | – | inactive | –
CCCC(c1cc(C(C)(C)C)c(O)cc1C)c1cc(C(C)(C)C)c(O)cc1C | 11.1 µM (active) | 12.3 µM (active) | 12.3 µM (active) | 12.3 µM (active) | 22.1 µM (active) | – | 27.6 µM (active) | –
Oc1cccc2cc3cccc(O)c3c(O)c12 | inactive | inactive | inactive | inactive | inactive | – | inactive | –
CNC(=O)c1ccccc1 | inactive | inactive | inactive | inactive | inactive | – | inactive | –
Oc1ccc(C2(c3ccc(O)cc3)CC3CC2C2CCCC32)cc1 (stereo not drawn) | inactive | inactive | inactive | inactive | 47 µM (active) | inactive | – | –
NNc1nc(-c2ccccc2)cs1 | inactive | inactive | inactive | inactive | inactive | – | inactive | –
CCCCCCCCNC(C)C(O)c1ccc(SC(C)C)cc1 (stereo not drawn) | 10.7 µM (active) | 1.88 µM (active) | 1.68 µM (active) | 1.68 µM (active) | 21.3 µM (active) | inactive | – | inactive
CN1CCC(Nc2ncc3ncnc(Nc4ccc(F)c(Cl)c4)c3n2)CC1 | inactive | 13.3 µM (active) | 23.7 µM (active) | 21.1 µM (active) | inactive | inactive | – | inactive
Cc1cc(O)c(C(C)(C)C)cc1Sc1cc(C(C)(C)C)c(O)cc1C | 10.9 µM (active) | 21.6 µM (active) | 12.2 µM (active) | 12.2 µM (active) | 15.5 µM (active) | inactive | 38.5 µM (active) | 24.3 µM (active)
O=C(OCC1CO1)C1CCCCC1C(=O)OCC1CO1 (stereo not drawn) | inactive | 8.64 µM (active) | 0.77 µM (active) | 9.7 µM (active) | inactive | inactive | inactive | inactive
CCCCC(CC)CN=C(N)NC(N)=NCCCCCCN=C(N)NC(N)=NCC(CC)CCCC (stereo not drawn) | 19 µM (active) | 8.41 µM (active) | 11.9 µM (active) | 10.6 µM (active) | 13.4 µM (active) | inactive | 26.6 µM (active) | 16.8 µM (active)
C1CCCC1 | inactive | inactive | inactive | inactive | inactive | – | inactive | –
CC(C)(C)c1ccc(C(=O)O)cc1 | inactive | inactive | inactive | inactive | inactive | – | inactive | –
